Bioassay records: PubChem, Broad Institute
RAD52 inh: RAD52 DNA annealing inhibitors, primary screen, biochemical, FRET, single point, set 2; inhibition, % at 18.7 µM; AID 651710, 2012; recombinant RAD52 DNA annealing, FRET fluorescence; hit rate 0.46% among 360,000; DNA repair protein RAD52 homolog (Homo sapiens), P43351;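 active = every replicate showing at least 50% inhibition; inconclusive = mean inhibition at least 50% but not in every replicate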
Target sequence (P43351 whole entry, looked up): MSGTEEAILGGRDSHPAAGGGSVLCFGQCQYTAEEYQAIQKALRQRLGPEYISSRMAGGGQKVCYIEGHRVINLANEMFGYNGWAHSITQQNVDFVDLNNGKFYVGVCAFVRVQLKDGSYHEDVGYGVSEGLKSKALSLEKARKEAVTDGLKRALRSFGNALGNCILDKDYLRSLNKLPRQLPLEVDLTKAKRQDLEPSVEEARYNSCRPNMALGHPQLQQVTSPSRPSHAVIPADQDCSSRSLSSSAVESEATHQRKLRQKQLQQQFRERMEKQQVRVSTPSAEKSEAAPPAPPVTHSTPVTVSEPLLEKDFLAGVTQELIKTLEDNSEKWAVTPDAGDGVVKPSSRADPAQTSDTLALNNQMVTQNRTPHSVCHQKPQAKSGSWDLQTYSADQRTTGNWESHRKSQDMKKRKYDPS
AF4-AF9 inh: inhibitors of AF4 peptide binding to AF9, primary screen, biochemical, AlphaScreen, biotin-AF4 peptide, FLAG-AF9, single point. AID 651704, 2012. Protein AF-9 (Homo sapiens), P42568. hit rate 0.47% among 350,000. inhibition, % at 10 µM;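 active = every replicate reaching a set inhibition limit, whatever the replicate mean, cut at about 25% in these data; inconclusive = mean inhibition reaches that limit but some replicates miss it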;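 note: 0% = plate neutral control median and 100% = total signal loss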
DENV2 CPE: inhibitors of DENV2 cytopathic effect, primary screen, cell-based, plate reader, single concentration | AID 651640, 2012 | hit rate 1.7% among 350,000 | DENV2-infected cells, cytopathic effect rescue | CPE inhibition, % at 9.99 µM; in the data active = CPE inhibition above about 20%, passing the limit was not always enough; inconclusive = no clear call, values can overlap the other calls; tested in BHK-21 cells;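 note: 0% = median of neutral control wells and 100% = median of positive control wells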
ERAP1 inh: human ERAP1 aminopeptidase inhibitors, primary screen, biochemical, single point, plate reader | Endoplasmic reticulum aminopeptidase 1 (Homo sapiens), Q9NZ08 | hit rate 0.15% among 340,000 | recombinant ERAP1, Leu-AMC fluorescence, 60 min | inhibition, % at 10.7 µM;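 active = mean replicate inhibition of at least 30%, or all replicates individually reaching that 30% level; inactive = mean below 30% and not every replicate reaching it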;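 note: 0% = neutral control wells and 100% = L-leucinethiol positive control wells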
FGF22 binding: binders of human FGF22 protein, primary screen, FGF22 synaptogenesis inhibitor project, biophysical, thermal shift, single point | recombinant FGF22 thermal shift, SYPRO orange fluorescence; percent of sucrose octasulfate shift, DMSO zero | AID 651658, 2012 | Fibroblast growth factor 22 (Homo sapiens), Q9HCT0 | hit rate 1.5% among 340,000 | activity (Tm shift, normalised), % at 9.99 µM;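 active = mean Tm shift, scaled 0 neutral to 100 positive control, at about 1.3% or above, every replicate too, limit read from the data; inconclusive = no clear call, values can overlap the other calls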
Target sequence (Q9HCT0 whole entry, looked up): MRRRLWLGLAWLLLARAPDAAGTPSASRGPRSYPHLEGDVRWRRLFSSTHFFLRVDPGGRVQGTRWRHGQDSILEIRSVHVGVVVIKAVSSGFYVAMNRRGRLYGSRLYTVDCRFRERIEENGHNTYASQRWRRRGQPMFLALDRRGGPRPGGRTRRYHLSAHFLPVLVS
* = called active by the depositor; i = inactive; ? = inconclusive; nt = no result shown. This is a sample that favours compounds with a hit; in the whole collection about 4% have one here.

SMILES | RAD52 inh | AF4-AF9 inh | DENV2 CPE | ERAP1 inh | FGF22 binding
CC(=O)N1CC2(C1)[C@H](c1ccccc1)[C@H](CO)N2CC1CCOCC1 | -4 | -2 | -6 | 0 | 0
CC(C)N1C(=O)CCC1C(=O)N1CCN(c2ccccn2)CC1 (centres undefined) | 2 | 0 | 7 | -5 | 0
COc1ccccc1C(O)(C(=O)NNc1cccc(C)c1)c1ccccc1OC | -7 | 1 | 1 | -3 | -1
CCOc1cccc(C(=O)Nc2cc(C)ccc2NC(=O)c2ccco2)c1 | -4 | 2 | -1 | 2 | 0
O=C(CSC(=S)N1CCCCC1)Nc1ncc2c(n1)CC(c1ccco1)CC2=O (centres undefined) | -18 | -3 | 11 | nt | 0
CN1C(C(=O)NCc2ccc(OC(F)(F)F)cc2)CC2Cn3c(nc4ccccc43)C21 (centres undefined) | -6 | 1 | 32* | nt | 0
CCCNC(=O)C[C@H]1CC[C@H]2[C@@H](COc3ccc(NC(=O)Nc4ccccc4F)cc3C(=O)N2C)O1 | -7 | 0 | -6 | 1 | 0
CCS(=O)(=O)N1CC2(C1)[C@@H](c1ccccc1)[C@@H](CO)N2CC1CCCC1 | -1 | -1 | -1 | -2 | 0
Cc1noc(C)c1S(=O)(=O)N(C)C[C@H]1OCCCC[C@H](C)Oc2ccc(NC(=O)Cc3ccccc3)cc2C(=O)N([C@@H](C)CO)C[C@H]1C | -18 | -1 | -4 | 2 | 0
CCC(=O)N(C)C[C@@H]1Oc2cc(-c3cccc(F)c3)ccc2S(=O)(=O)N([C@@H](C)CO)C[C@H]1C | 3 | 2 | -4 | 2 | 0
O=C(Cc1ccccc1)N1CC(=O)N2[C@H](CO)[C@@H](c3ccc(C#Cc4ccccc4)cc3)[C@H]2C1 | -32 | -4 | 1 | -1 | nt
CCOc1ccccc1C(=O)Nc1cc(C)ccc1NC(=O)c1ccco1 | -7 | 1 | 3 | -1 | 1.7*
CC(=O)CC1=NC(C)(C)Cc2ccccc21 | -2 | 0 | 5 | -1 | 0
Cc1ccc(S(=O)(=O)N(C)C[C@H]2OCCCC[C@@H](C)Oc3ccc(NC(=O)Nc4ccc(C(F)(F)F)cc4)cc3C(=O)N([C@H](C)CO)C[C@@H]2C)cc1 | 1 | -2 | 67* | 1 | 0
C[C@@H]1CN([C@H](C)CO)C(=O)c2cc(C#CC3CCCCC3)cnc2O[C@@H]1CN(C)S(C)(=O)=O | 3 | -2 | 0 | 1 | 0
CC(C)NC(=O)Nc1ccc2c(c1)C(=O)N([C@@H](C)CO)C[C@@H](C)[C@@H](CN(C)Cc1ccc(C(F)(F)F)cc1)OCCCC[C@@H](C)O2 | 17 | 1 | 56* | 3 | 0
O=C(NC1CCCC1)c1nc(-c2c(F)cccc2F)oc1-c1ccccc1 | -5 | nt | 22* | -1 | 0
CCOC(=O)C1=C(C)NC(=S)NC1C (centres undefined) | -4 | -10 | -3 | 0 | 44*
O=C(Nc1ccccc1F)N1CCCCN2[C@H](C1)[C@H](c1ccc(-c3cccnc3)cc1)[C@@H]2CO | 8 | -2 | -4 | -2 | 0
C[C@@H]1CN([C@H](C)CO)C(=O)c2cc(NC(=O)CCC(F)(F)F)ccc2O[C@@H](C)CCCCO[C@@H]1CN(C)C(=O)Cc1ccccc1 | nt | nt | ? | nt | 0
CCCCCC1(C)NC(=S)N(c2ccccc2)N1 (centres undefined) | -11 | 2 | -6 | 7 | 44*
COc1ccc(C#Cc2ccc([C@@H]3[C@@H](CO)N4C(=O)CN(C(=O)c5cccnc5)C[C@@H]34)cc2)cc1 | -22 | -3 | 19 | 0 | nt
CC(C)(C)c1ccc(NC(=O)c2ccccc2)c([N+](=O)[O-])c1 | 4 | 8 | 2 | 4 | 44*
O=C(C[C@@H]1C=C[C@H](NC(=O)C2CC2)[C@H](CO)O1)Nc1ccccc1 | -18 | 0 | ? | -2 | 0
O=C(c1ccccc1F)N1CC[C@@H]2[C@H](CO)Nc3ccc(C#Cc4ccccc4)cc3[C@@H]21 | 3 | -14 | 20 | 1 | 0
SMILES | RAD52 inh | AF4-AF9 inh | DENV2 CPE | ERAP1 inh | FGF22 binding
Cc1ccc(N(C(=O)c2nsc(Cl)c2Cl)C(C(=O)NC2CCCC2)c2ccc(O)cc2)cc1C (centres undefined) | -1 | -10 | 84* | 0 | 0
CC(=O)Oc1cc2c3c(c1)/C(=C1/SC(=S)NC1=O)C(=O)N3C(C)(C)C=C2C | -6 | 30* | 2 | 0 | 0
COCC1=C([C@H](O)c2ccccc2)[C@H](CO)[C@@H]2C(=O)N(C)C(=O)[C@@H]2C1 | -15 | 0 | -4 | -1 | 0
CC(O)CNc1nc(Cl)c(C#N)s1 (centres undefined) | 2 | -1 | -2 | -1 | 43*
CCc1nc2c(OCc3cccc(Cl)c3)cccn2c1N(C)C(=O)c1ccco1 | -31 | -10 | 23* | -1 | 0
COc1ccc2c3c(n(C)c2c1)[C@H](CO)NCC31CCN(S(=O)(=O)c2ccc(C)cc2)CC1 | nt | 3 | 1 | nt | 0
Cc1ccccc1N/N=C/c1c(C)nc2ccccn12 | -8 | 26* | -1 | -2 | 0
COc1ccccc1S(=O)(=O)N(C)C[C@@H]1OCc2ccccc2-c2c(n(C)c3ccccc23)C(=O)N([C@@H](C)CO)C[C@@H]1C | 15 | 4 | ? | -3 | 0
CN1CCN(C(=O)C[C@H]2CC[C@@H]3[C@H](COC[C@@H](O)CN3S(=O)(=O)c3cccc(Cl)c3)O2)CC1 | 4 | -7 | 23* | 0 | 0
O=C(NCCCC1CCCC1)C1CCC(=O)N(Cc2cccc(C(F)(F)F)c2)C1 (centres undefined) | -10 | -1 | 26* | -4 | 0
Cc1ccc(NC(=O)CSc2n[nH]c(N)n2)cc1S(=O)(=O)N1CCOCC1 | -9 | 4 | -5 | 2 | 44*
CCCNC(=O)N[C@H]1CC[C@@H](CCn2cc(-c3cccc(F)c3)nn2)O[C@H]1CO | -8 | 1 | 56* | 3 | 0
CCC(=O)N(C)C[C@H]1Oc2cc(-c3ccccc3)ccc2S(=O)(=O)N([C@@H](C)CO)C[C@@H]1C | 14 | 2 | 10 | 2 | 0
Cc1cc(C(=O)Nc2cccc3c2O[C@H](CN(C)C)[C@@H](C)CN([C@H](C)CO)C3=O)n(C)n1 | 2 | -2 | -5 | -2 | 0
C[C@@H]1CN([C@@H](C)CO)S(=O)(=O)c2ccc(-c3cccnc3)cc2O[C@H]1CN(C)C(=O)C1CCCCC1 | 9 | 2 | -8 | 0 | 0
CC(C)(C)OC(=O)NCCCCCc1cn([C@@H](CO)C(=O)NCCCCCCCCCCC(=O)N2CCN(C(=O)OC(C)(C)C)CC2)nn1 | -9 | 3 | -6 | -4 | 1.3*
NC1=NC(=O)/C(=C\c2cccnc2)S1 | -50 | 0 | -1 | 5 | 0
